Data reported in the supplement of paper PMC6555819.

tested on: RARb:RXRa (NR concentration 270 nM, RXRa partner concentration 90 nM); experiment: PBM binding z-score (relative to random genomic background probes); higher = stronger binding; sequences stand for … in GC…GCGATTGACAGCGTAGAATGAAGG
Procedure, shortened: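 Antibodies against each partner of ligand-free nuclear receptor dimers (one per run) detected binding on custom Agilent 4×180K protein-binding microarrays after 1 h incubation. The double-stranded probes had 34-nt variable regions carrying direct-repeat seeds, single-nucleotide variants, half-site ablations and random human genomic background sequences. Binding z-scores, from regression-normalized fluorescence, use the random background probes as reference.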

Question: Which PBM binding z-score does the source give for TTACCAGGGTGAAGGTCGTTGATCCCTCTGTAGA here?
Answer: The PBM binding z-score was 1.69.

Question: Which PBM binding z-score does the source give for TCATATAGGTAAACTGGTGAAAGTCCGTAAGTTA here?
Answer: The PBM binding z-score was 0.361.

Question: For TCTATTAGTTCATTAGGGCAACCGAAACAGCGGA, which PBM binding z-score is on record?
Answer: The PBM binding z-score was 2.64.

Question: Which PBM binding z-score does the source give for TCTTGTAGATCAACGGTTAAGAAAGCCGAAGCCT here?
Answer: Its PBM binding z-score is 0.235.

Question: Which PBM binding z-score does the source give for TCTAGTTAGTCAAAGGTCACACACTCGAAATGCG here?
Answer: Its PBM binding z-score is 4.74.

Question: For ATCTCTATGTAACCAAGTTCAGTGAATGCCGAAC, which PBM binding z-score is on record?
Answer: Its PBM binding z-score is 0.755.

Question: TGAATGAGGTTATAAGATCACGGAACGTTGCAAA was tested. Which PBM binding z-score did it give?
Answer: Its PBM binding z-score is 1.5.

Question: How did the PBM binding z-score turn out when CGTCAAAGTTCGAGGTAACGTAACAGAAAGCAGC was run?
Answer: Its PBM binding z-score is 2.73.

Question: For CAAACTAGGCCAAAGGTCAAAGTCGAGCCAACCA, which PBM binding z-score is on record?
Answer: The PBM binding z-score was 5.26.

Question: GCATATAGGTAATAGAAGGTGAAAGTCCGATTGT was tested. Which PBM binding z-score did it give?
Answer: The PBM binding z-score was 0.402.

Question: Which PBM binding z-score does the source give for TCTTGTAGATCAGCAGGTTAAGAAGGCTGGCCAA here?
Answer: The PBM binding z-score was 0.214.

Question: For GCTGCTAGGTCAACTGATCGTCAGCTAAAGCTCG, which PBM binding z-score is on record?
Answer: Its PBM binding z-score is 4.19.

Question: How did the PBM binding z-score turn out when TTACCAAGGGGAAGGTCGTTGATCCCTCTGTAGA was run?
Answer: Its PBM binding z-score is 0.811.

Question: CTCGAAAGGTTGGTTGAGGTGAGTATACGGATAA was tested. Which PBM binding z-score did it give?
Answer: The PBM binding z-score was 1.17.

Question: TCTTGTAGATAAATAGAGGTTAAGAAAGTGCGCT was tested. Which PBM binding z-score did it give?
Answer: The PBM binding z-score was 0.915.

Question: For GCTCGGAGGATAAGGTCAGAGCTTTGTCCGTAGA, which PBM binding z-score is on record?
Answer: The PBM binding z-score was 3.29.

Question: With TCATATCGGTAAAGGTGAAAGTCGAACGATATGA as the sequence, how does the PBM binding z-score read?
Answer: The PBM binding z-score was 1.98.

Question: For CGTCCAAGGTCAACGGTCAGTGAAGAGATGACGG, which PBM binding z-score is on record?
Answer: Its PBM binding z-score is 5.55.

Question: How did the PBM binding z-score turn out when GCTATTAGTTGATAGGGCAACCGAATGATTCTCG was run?
Answer: Its PBM binding z-score is 0.561.

Question: How did the PBM binding z-score turn out when GATACAGGGTCAAGGCCGGAGTACGCGTATTGAT was run?
Answer: Its PBM binding z-score is 4.55.

Question: How did the PBM binding z-score turn out when CGAACTAGGTCATTGACACGACAGTGAATAGTAA was run?
Answer: Its PBM binding z-score is 3.52.

Question: For CCTACTGTGCCAAAGGTCATTGATTCCAATGCTC, which PBM binding z-score is on record?
Answer: Its PBM binding z-score is 4.63.

Question: Which PBM binding z-score does the source give for TCTCGGAGTACACGAAAGGTCAGAGCTCGACATC here?
Answer: The PBM binding z-score was 3.79.

Question: CCAGACAGGTGAAAGGGAACTCAGTCTGGTACGC was tested. Which PBM binding z-score did it give?
Answer: The PBM binding z-score was 0.537.

Question: Which PBM binding z-score does the source give for ATCTAAAGGTCGTGAGGTGAGTATACAGAAAGGC here?
Answer: Its PBM binding z-score is 4.15.

Question: CCGACTGCGGCAAAGGTTACCATACTCAGTACGA was tested. Which PBM binding z-score did it give?
Answer: Its PBM binding z-score is 1.82.

Question: For TCTTGTAGCTCAGCAGGTTAAGAAAGCTGGCCAA, which PBM binding z-score is on record?
Answer: Its PBM binding z-score is -0.157.

Question: Which PBM binding z-score does the source give for CCTACTGGGCGAAAGGTCATTGATTCCAATGCTC here?
Answer: Its PBM binding z-score is 4.28.

Question: How did the PBM binding z-score turn out when ATTGAAAGGTCGTGAGGTGAGTATACAGAAAGGC was run?
Answer: Its PBM binding z-score is 4.3.

Question: How did the PBM binding z-score turn out when CTAGACAGGTGAGAAGGTAACTCAGCCTCGATTA was run?
Answer: The PBM binding z-score was 0.44.

Question: For AGTCAAAGTTCACTAGGTGACGTAAGATTCAGCT, which PBM binding z-score is on record?
Answer: Its PBM binding z-score is 4.87.

Question: For TCTTGTAGATCAAGCAGGTTAAGCAAGCCTGAGT, which PBM binding z-score is on record?
Answer: Its PBM binding z-score is 0.278.

Question: For GCTAGCAGGCCATTTGGTTCACTCAATGACGGGC, which PBM binding z-score is on record?
Answer: The PBM binding z-score was 0.187.

Question: Which PBM binding z-score does the source give for CCTAGCAGGCCAAGCTGGGTCACTCAAGGCTTGA here?
Answer: Its PBM binding z-score is 1.7.

Question: With GCAGAGAGGTGAAACGCAGGTAACTCAGGGTGGC as the sequence, how does the PBM binding z-score read?
Answer: The PBM binding z-score was 1.88.

Question: For TCTTGTAGATTAAGCAGGTTAAGAAAGCCTGAGT, which PBM binding z-score is on record?
Answer: The PBM binding z-score was 0.106.

Question: Which PBM binding z-score does the source give for CCTGGTAGGTCAATGGTCAGCTAAAGCAGCTCGC here?
Answer: The PBM binding z-score was 3.63.

Question: With GCAGACAGGTGAAACGCACGTAACTCAGGGTGGC as the sequence, how does the PBM binding z-score read?
Answer: The PBM binding z-score was 0.539.

Question: For TCTAGAAGGCCAGAGGGTCACTCAAGAGGTACGG, which PBM binding z-score is on record?
Answer: Its PBM binding z-score is 2.68.

Question: With GGAGACAGGTGAAACGCAGGTAACTCAGGGTGGC as the sequence, how does the PBM binding z-score read?
Answer: The PBM binding z-score was 0.904.
